The supplement of paper PMC11417369
Whole data set: some 25,000 sequences, median “ln(normalized median fluorescence intensity)” near 7.1, cut for the highest 2% near 10. Only a selection was taken, and the highest values are over-represented in it overall.

These sequences were tested on PfSIP2 AP2 domain 1 (GST-tagged) (assay: gcPBM binding intensity (ln(normalized median fluorescence intensity)); higher = stronger DNA binding).
How it was run: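 GST-tagged P. falciparum DNA-binding domains, expressed in E. coli (about 25 μg on average), were applied for 1 h to an Agilent 4 × 180k array of primer-extended double-stranded 36-bp intergenic genomic probes plus negative controls. The binding buffer was 1× PBS with 1% milk, 0.2 mg/ml BSA, 0.5% salmon testes DNA and 0.03% Triton X-100. Bound protein was detected with Alexa488 anti-GST antibody and scanned at 488 nm. Binding intensity is the highest Masliner-normalised natural-log median intensity across replicate spots of either probe orientation.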

Row | Sequence | gcPBM binding intensity (ln)
1 | TTTCTTTATTTATAATAATTTTTTATTAAAAATAGA [CACACA_negctrl_site1610] | 6.78
2 | CATAATATGTGGACTTTACACACTTGTTTTAAAATT [CACACA_site819] | 6.87
3 | TAATATAATGATGCAGTGCATATGTTAAAATGAAAA | 8.72
4 | TTTTTAATTTCAATGGTGCAGTAATAATATAATAGT | 10.5
5 | TAAAAACATTTAAATTGTACGGAAATAAAAATTTTT [XGTACX_site8225] | 6.94
6 | CATAACATAAAATAGGTGCACAAAAATTGTAATTGA | 11.2
7 | CACCTCAATATTCACATACACACAATATCATCGAAG [CACACA_site1675] | 7.33
8 | TGAAGGTCAGTTCACAGTACCCAGTAACTCTACGGA [XGTACX_site2554] | 6.62
9 | TATAAAAATAAGCACACACACAAATATAGATTTATT [CACACA_site6558] | 6.98
10 | CACCCACACCAACACACACACATATATATATATATA [CACACA_site362] | 9.74
11 | TTTATATTTAAATATATATGAGAAAACACAAAATAT [TGCATGCA_negctrl_site211] | 7.34
12 | TTCTTAAAAGGAAAGGTGCAACTTTATCATTTTCTT | 10.9
13 | AAGTGTATATAAAAATGTACATATTTCGATTTAAAT [XGTACX_site4161] | 7.11
14 | ATAATGTAAAAGTAAACACACACATATATATATACA [CACACA_site8793] | 7.06
15 | TTATAATATGGATACACACACATATATAAATATATA [CACACA_site5314] | 6.98
16 | AACAAAGAAAATACATGTACAAAAAATATTAACGAA [XGTACX_site287] | 7.22
17 | CTATTTAAAATTTGAACACACATTATTTATTTTAAA [CACACA_site3114] | 6.9
18 | AAATTTAACAACTTCAAACACACAATATATATATAT [CACACA_site2092] | 8.91
19 | TTCTTTTTTTTTAAAACAAACAAACAAACAAACAAA [CACACA_negctrl_site832] | 7.06
20 | AAAAATAATCATTAGGTGCAAAAAATATATATATAT [GTGCAC_site9631] | 9.96
21 | CACCCATAAATATACACACGCACAACACAAAATAAA [CACACA_site2903] | 7.52
22 | TAAATGTTTCTCAAAAGTACACATGTGATATTTCTT [XGTACX_site2065] | 6.84
23 | ATATGCACTCATTGTGCACACGCATATTACGAAAAG [CACACA_site2637] | 11

Row | Sequence | gcPBM binding intensity (ln)
24 | ATAATGAACAAAGTAGTGCACTTTCCTTATCTTTTC | 10.9
25 | TCTTACGGATTCATTGTGCACATATATATATATATA [GTGCAC_site9896] | 9.46
26 | AGTTTTATATAAGCTTGTACTTAATATTATTAAGTA [XGTACX_site5919] | 6.99
27 | TCACATTTTGGACACGTGCACATATATTTGATACAT | 8.43
28 | AAATATAAACTCAGCACACAAACATATATATGTCAT [CACACA_site4004] | 6.91
29 | ATAACATTCATATTCACACAAAAATATACTACATAG [CACACA_site4529] | 7.09
30 | TAAAATAAATTGTGCACACATATTTATAAATATGAA [CACACA_site2331] | 9.66
31 | TTAACAAAACATAAGGTGCTTAAAATTTTATATCAC [GTGCAC_site9839] | 7.96
32 | AAAATTTCTTTTTTTTGTACATATATAATAATATAT [XGTACX_site7107] | 6.92
33 | AATGTGTACGCACGCACACACAAAAAAATATATATA [CACACA_site2913] | 7.24
34 | AAAAATAAATATACATGTACATAATAATAATATATA [XGTACX_site8359] | 6.97
35 | TAGTTAACAAATAATGCACACAAATGGATAAAATTA [CACACA_site9240] | 7.83
36 | AAAAAAAAAAAAAATAGTACAATACCCAAATATAAC [XGTACX_site6684] | 7.3
37 | TAAGTATATTTCTGCACACAAAAAAAAAAACCAAAA [CACACA_site4056] | 7.18
38 | AAAAAAAAAAAAGAAACACACATATATATATATATA [CACACA_site140] | 8.95
39 | ACTTTAACCTGAACGGTGCATAAAATTTTGGCATTA | 10.8
40 | CCGTTGAACATATATGCACACACATAAAATAAAAAA [CACACA_site8761] | 7.65
41 | GATAAAATCACTGGTGCATGTAGATATATAATATTA [TGCATGCA_site589] | 10.5
42 | TACAATTCGTAATACACACACATATAAATAAATATT [CACACA_site7720] | 7.28
43 | AATATAAATAAAAACACACACAATGGTACATATATA [CACACA_site3671] | 7.02
44 | CTCCTCATATAATTTTGTACATAAAAAATTACCATT [XGTACX_site3879] | 7.31
45 | AGGATATAAAGTTGTGCATGTCAAGTGCACCGTATT [TGCATGCA_site451] | 12.2
46 | TATATATATAAAAGTTGTACAGTGTTTTATATAGTT [XGTACX_site7085] | 8.13
